Assay results taken from PubChem BioAssay (NCI).
The panel holds about 83,000 compounds, 20% with a hit somewhere; the sample as a whole holds those more often.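 Percent growth is the endpoint: 0 to 100 indicates growth inhibition (40 means 60% inhibition), 0 means no net growth, and negative values indicate cell death.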 Activity calls are given as the source filed them. How the source made its calls: active means growth percent below 10; inactive means the rest.

Tests used:
Assay in all cases: NCI-60 one-dose screen, 48 h (100 = growth as untreated, 0 = no growth, -100 = all killed)
Conditions in all cases: 10 µM unless noted
NCI-H23 lung = test system: NCI-H23 lung
NCI-H226 lung = test system: NCI-H226 lung
NCI-H322M lung = test system: NCI-H322M lung
HOP-62 NSCLC = test system: HOP-62 NSCLC
NCI-H460 lung = test system: NCI-H460 lung
HOP-92 NSCLC = test system: HOP-92 NSCLC
NCI-H522 lung = test system: NCI-H522 lung
A549/ATCC NSCLC = test system: A549/ATCC NSCLC
786-0 renal = test system: 786-0 renal
COLO 205 colon = test system: COLO 205 colon
DU-145 prostate = test system: DU-145 prostate
K-562 leukemia = test system: K-562 leukemia
MALME-3M melanoma = test system: MALME-3M melanoma
MDA-MB-231 breast = test system: MDA-MB-231 breast
RXF 393 renal = test system: RXF 393 renal
SF-268 CNS = test system: SF-268 CNS
SF-295 CNS = test system: SF-295 CNS
SF-539 CNS = test system: SF-539 CNS
UACC-257 melanoma = test system: UACC-257 melanoma
M14 melanoma = test system: M14 melanoma

Measured: growth

CC(C)(C)c1nc(-c2ccc(O)c(O)c2)cs1
inactive: NCI-H23 lung 68.8% | NCI-H226 lung 93.7% | NCI-H322M lung 93.2% | HOP-62 NSCLC 66.7% | NCI-H460 lung 33.1% | HOP-92 NSCLC 61.3% | NCI-H522 lung 21% | A549/ATCC NSCLC 55.7% | 786-0 renal 77.5% | COLO 205 colon 92.6% | DU-145 prostate 66.3% | K-562 leukemia 50% | MALME-3M melanoma 86.8% | MDA-MB-231 breast 54.3% | RXF 393 renal 72% | SF-268 CNS 67.1% | SF-295 CNS 61.6% | SF-539 CNS 57.7% | UACC-257 melanoma 76.2% | M14 melanoma 43.2%

Cc1ccc(C)c2c1CCC2C(C)C (stereo not given)
inactive: NCI-H23 lung 91.9% | NCI-H226 lung 98.6% | NCI-H322M lung 97.9% | HOP-62 NSCLC 101% | NCI-H460 lung 105% | HOP-92 NSCLC 93.6% | NCI-H522 lung 94.8% | A549/ATCC NSCLC 87.2% | 786-0 renal 98.7% | COLO 205 colon 104% | DU-145 prostate 103% | K-562 leukemia 90.4% | MALME-3M melanoma 101% | MDA-MB-231 breast 99.6% | RXF 393 renal 112% | SF-268 CNS 96.8% | SF-295 CNS 102% | SF-539 CNS 97.5% | UACC-257 melanoma 89.6% | M14 melanoma 95%

C=C(C)[C@@H]1CC[C@]2(C)[C@H](CC=C3[C@@H]4CC(C)(C)CC[C@]4(C(=O)OC)CC[C@]32C)[C@@]1(C)CC/C(N)=N/O
active: NCI-H23 lung 8.68% | NCI-H226 lung 2.13% | A549/ATCC NSCLC -28.8% | RXF 393 renal -49.4% | UACC-257 melanoma -32.1%
inactive: NCI-H322M lung 85.6% | HOP-62 NSCLC 79.3% | NCI-H460 lung 74.9% | HOP-92 NSCLC 45.9% | NCI-H522 lung 33.5% | 786-0 renal 66.6% | COLO 205 colon 35.6% | DU-145 prostate 75.1% | K-562 leukemia 23.9% | MALME-3M melanoma 58.9% | MDA-MB-231 breast 66.1% | SF-268 CNS 67.9% | SF-295 CNS 33.6% | SF-539 CNS 65.3% | M14 melanoma 43.8%

Cc1ccc(/C=C(\C#N)c2cc3ccccc3n2C)cc1
active: COLO 205 colon 3.21% | SF-295 CNS 9.43% | SF-539 CNS 8.03%
inactive: NCI-H23 lung 24.6% | NCI-H226 lung 57.6% | NCI-H322M lung 58.7% | HOP-62 NSCLC 47.1% | NCI-H460 lung 11% | HOP-92 NSCLC 90.5% | NCI-H522 lung 31.3% | A549/ATCC NSCLC 31.2% | 786-0 renal 49.9% | DU-145 prostate 25.5% | K-562 leukemia 14.7% | MALME-3M melanoma 59.8% | MDA-MB-231 breast 18.7% | RXF 393 renal 20.6% | SF-268 CNS 64.4% | UACC-257 melanoma 89.6% | M14 melanoma 14%

C[Si](C)(C)Cc1ccccc1
inactive: NCI-H23 lung 102% | NCI-H226 lung 114% | NCI-H322M lung 119% | HOP-62 NSCLC 99.9% | NCI-H460 lung 120% | HOP-92 NSCLC 110% | NCI-H522 lung 139% | A549/ATCC NSCLC 120% | 786-0 renal 98% | COLO 205 colon 139% | DU-145 prostate 125% | K-562 leukemia 126% | MALME-3M melanoma 115% | MDA-MB-231 breast 115% | RXF 393 renal 132% | SF-268 CNS 122% | SF-295 CNS 103% | SF-539 CNS 107% | UACC-257 melanoma 112% | M14 melanoma 104%

Cc1ccncc1C(=O)O
inactive: NCI-H23 lung 92.7% | NCI-H226 lung 101% | NCI-H322M lung 101% | HOP-62 NSCLC 113% | NCI-H460 lung 99.6% | HOP-92 NSCLC 88.4% | NCI-H522 lung 128% | A549/ATCC NSCLC 90.1% | 786-0 renal 103% | COLO 205 colon 128% | DU-145 prostate 101% | K-562 leukemia 116% | MALME-3M melanoma 96.2% | MDA-MB-231 breast 101% | RXF 393 renal 118% | SF-268 CNS 94.8% | SF-295 CNS 99.8% | SF-539 CNS 94.4% | UACC-257 melanoma 102% | M14 melanoma 100%

NCCn1cc(-c2nc(-c3c[nH]c4ncccc34)cs2)c2cc(Br)ccc21
inactive: NCI-H23 lung 81.9% | NCI-H226 lung 80.3% | NCI-H322M lung 80.1% | HOP-62 NSCLC 78.1% | NCI-H460 lung 14.9% | HOP-92 NSCLC 53.6% | NCI-H522 lung 100% | A549/ATCC NSCLC 65.3% | 786-0 renal 87.3% | DU-145 prostate 82.3% | K-562 leukemia 19.4% | MALME-3M melanoma 95.9% | MDA-MB-231 breast 56.7% | RXF 393 renal 80.5% | SF-268 CNS 82.8% | SF-295 CNS 102% | SF-539 CNS 84.2% | UACC-257 melanoma 95.5% | M14 melanoma 87.7%
active: COLO 205 colon -17.1%

COc1ccc(-c2nc3c(c(C)nn3-c3ccc(F)cc3)c(=O)[nH]2)cc1
inactive: NCI-H23 lung 83.3% | NCI-H226 lung 33.1% | NCI-H322M lung 78.7% | HOP-62 NSCLC 58.8% | NCI-H460 lung 28.2% | HOP-92 NSCLC 91.8% | NCI-H522 lung 81.3% | A549/ATCC NSCLC 45.9% | 786-0 renal 11% | COLO 205 colon 74% | DU-145 prostate 85% | K-562 leukemia 97.1% | MALME-3M melanoma 75.3% | MDA-MB-231 breast 75.2% | RXF 393 renal 82.8% | SF-268 CNS 78.9% | SF-295 CNS 68.1% | SF-539 CNS 87% | UACC-257 melanoma 101% | M14 melanoma 82.7%

N#C/C(=C\c1ccc(-c2ccccc2)o1)c1nc(-c2ccco2)cs1
inactive: NCI-H23 lung 82.7% | NCI-H226 lung 81.3% | NCI-H322M lung 84.6% | HOP-62 NSCLC 98.6% | NCI-H460 lung 85% | HOP-92 NSCLC 87.4% | NCI-H522 lung 93.8% | A549/ATCC NSCLC 101% | 786-0 renal 106% | COLO 205 colon 104% | DU-145 prostate 107% | K-562 leukemia 93.2% | MALME-3M melanoma 94.8% | MDA-MB-231 breast 86.3% | RXF 393 renal 105% | SF-268 CNS 101% | SF-295 CNS 97.6% | SF-539 CNS 94.9% | UACC-257 melanoma 103% | M14 melanoma 93.8%

COc1ccc(-c2cc(=O)oc3ccc(Cl)cc23)cc1F
inactive: NCI-H23 lung 18.1% | NCI-H226 lung 49.1% | NCI-H322M lung 46.9% | HOP-62 NSCLC 20.8% | HOP-92 NSCLC 33.6% | A549/ATCC NSCLC 10.8% | 786-0 renal 25% | DU-145 prostate 14.7% | MALME-3M melanoma 103% | MDA-MB-231 breast 21.8% | RXF 393 renal 38.7% | SF-268 CNS 26.2% | SF-295 CNS 20.4% | UACC-257 melanoma 47.3% | M14 melanoma 15.3%
active: NCI-H460 lung 7.67% | NCI-H522 lung -27.8% | COLO 205 colon -26.4% | K-562 leukemia 7.21% | SF-539 CNS -2.9%

O=C1C(=O)c2ccccc2C(O)=C1CCCc1ccc(C2CCCCC2)cc1
inactive: NCI-H23 lung 36.9% | NCI-H226 lung 47.1% | NCI-H322M lung 81.3% | HOP-62 NSCLC 44% | HOP-92 NSCLC 40.7% | NCI-H522 lung 54.7% | A549/ATCC NSCLC 21.1% | 786-0 renal 30.8% | COLO 205 colon 42.6% | DU-145 prostate 39.2% | K-562 leukemia 32.8% | MALME-3M melanoma 87.9% | MDA-MB-231 breast 52.1% | RXF 393 renal 67.2% | SF-268 CNS 38.1% | SF-295 CNS 39.7% | SF-539 CNS 29.2% | UACC-257 melanoma 34.9% | M14 melanoma 56.3%
active: NCI-H460 lung 7.15%

Cc1cc2nc3c4cc(Cl)ccc4n(CCN(C)C)c3nc2cc1C
inactive: NCI-H23 lung 10.7% | NCI-H226 lung 10.4% | HOP-62 NSCLC 22.1% | HOP-92 NSCLC 25.8% | NCI-H522 lung 19.7% | 786-0 renal 14.3% | DU-145 prostate 15.3% | SF-268 CNS 33.3% | SF-295 CNS 11.4% | SF-539 CNS 14.1% | UACC-257 melanoma 38.7%
active: NCI-H322M lung 9.53% | NCI-H460 lung 1.36% | A549/ATCC NSCLC 3.82% | COLO 205 colon -49.6% | K-562 leukemia 3.43% | MALME-3M melanoma -45.5% | MDA-MB-231 breast 7.77% | RXF 393 renal -0.246% | M14 melanoma -45.7%

COc1ccc(/C=C(\C#N)c2cc3ccccc3n2S(C)(=O)=O)cc1
inactive: NCI-H23 lung 89.8% | NCI-H226 lung 89.7% | NCI-H322M lung 99.6% | HOP-62 NSCLC 91.5% | NCI-H460 lung 105% | HOP-92 NSCLC 86.5% | NCI-H522 lung 73.5% | A549/ATCC NSCLC 104% | 786-0 renal 99.9% | COLO 205 colon 111% | DU-145 prostate 98.2% | K-562 leukemia 30.8% | MALME-3M melanoma 66.5% | MDA-MB-231 breast 85.4% | RXF 393 renal 78.1% | SF-268 CNS 88% | SF-295 CNS 71.6% | SF-539 CNS 79.1% | UACC-257 melanoma 90.2% | M14 melanoma 56.1%

CC(=O)N1N=C(c2ccc(C)cc2)CC1c1ccc(Oc2ccc(Br)cc2)cc1 (stereo not given)
inactive: NCI-H23 lung 83.1% | NCI-H226 lung 90.1% | NCI-H322M lung 73.9% | HOP-62 NSCLC 83.6% | NCI-H460 lung 98.4% | HOP-92 NSCLC 89.4% | NCI-H522 lung 83.2% | A549/ATCC NSCLC 81.5% | 786-0 renal 80% | COLO 205 colon 97.7% | DU-145 prostate 91.4% | K-562 leukemia 75.3% | MALME-3M melanoma 87.6% | MDA-MB-231 breast 85.7% | RXF 393 renal 92.8% | SF-268 CNS 79.5% | SF-295 CNS 94.4% | SF-539 CNS 94.7% | UACC-257 melanoma 96% | M14 melanoma 88.3%

N#C/C(=C\c1ccc(-c2ccc(Br)cc2)o1)c1nc(-c2ccco2)cs1
inactive: NCI-H23 lung 89.4% | NCI-H226 lung 88.2% | NCI-H322M lung 85% | HOP-62 NSCLC 95.7% | NCI-H460 lung 91.4% | HOP-92 NSCLC 86.3% | NCI-H522 lung 93.2% | A549/ATCC NSCLC 98.3% | 786-0 renal 98.8% | COLO 205 colon 102% | DU-145 prostate 101% | K-562 leukemia 97.9% | MALME-3M melanoma 97.7% | MDA-MB-231 breast 76% | RXF 393 renal 101% | SF-268 CNS 101% | SF-295 CNS 91.2% | SF-539 CNS 90.8% | UACC-257 melanoma 102% | M14 melanoma 89.2%
